Laboratory results: PubChem BioAssay (Tox21)
“And” between values parts separate entries of the source, which are not always exact repeats. Identical values can stand only once. Records with an inconclusive call do not appear. Where a call stands in place of a potency, no number is given. Where a structure was tested more than once in an assay, its records may differ in their call. The source made the active and inactive calls. Calls follow the shape of the dose curve; as a rule, active = well fitted inhibition curve with a large enough effect in the repeat runs; inconclusive = weak or mixed curves; inactive = no such curve, though single readings can be large or run the other way.

Each compound was assayed against Cytochrome P450 3A4 (Homo sapiens) (UniProt P08684) (assay: Cytochrome P450 Family 3 Subfamily A Member 4 (CYP3A4) small molecule antagonists: luciferase reporter qHTS assay (AID 1671201; also: nearly all actives have a fitted effect of over 50% in size)). Settings: P450-Glo CYP3A4 enzyme, luciferin luminescence, 1 h; series mostly up to 115 µM.
Chain of Cytochrome P450 3A4 (Homo sapiens) (P08684 whole entry, looked up): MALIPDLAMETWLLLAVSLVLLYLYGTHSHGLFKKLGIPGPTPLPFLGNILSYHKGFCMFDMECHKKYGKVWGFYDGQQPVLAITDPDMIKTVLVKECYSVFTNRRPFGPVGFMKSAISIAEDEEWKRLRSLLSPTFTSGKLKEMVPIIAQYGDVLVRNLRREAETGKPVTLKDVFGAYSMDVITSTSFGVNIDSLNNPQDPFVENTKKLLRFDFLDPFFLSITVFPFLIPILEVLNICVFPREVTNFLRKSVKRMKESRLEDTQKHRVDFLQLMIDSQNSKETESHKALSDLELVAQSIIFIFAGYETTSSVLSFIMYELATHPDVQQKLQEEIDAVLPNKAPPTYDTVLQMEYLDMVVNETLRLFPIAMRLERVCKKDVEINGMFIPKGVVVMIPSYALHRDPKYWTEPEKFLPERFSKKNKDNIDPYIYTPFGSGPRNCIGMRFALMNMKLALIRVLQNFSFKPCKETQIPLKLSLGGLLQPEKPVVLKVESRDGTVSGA
Description: National Center for Advancing Translational Sciences [NCATS]
U.S. Environmental Protection Agency [EPA]
National Institutes of Environmental Health Sciences [NIEHS]
National Toxicology Program [NTP]
U.S. Food and Drug Administration [FDA]
Cytochrome P450 (CYP) enzymes are membrane-bound hemeproteins that play a key role in metabolism of drugs and xenobiotics. Evaluation of the effect of chemicals on CYP isozymes is useful to minimize the adverse drug reactions and toxicities in drug development process. Tox21 chemicals were tested for their effect on CYP enzyme activities by using P450-Glo (TM) screening systems (Promega Corporation, Madison, WI). These systems provide a luminescent method containing proluciferin substrates and are converted to luciferin products by CYP isozymes. The luciferin products formed are detected with a luciferin detection reagent, and the amount of light produced is proportional to CYP activity. P450-Glo (TM) CYP3A4 screening system (Catalog. No. V9910) was used to detect the compounds that interfere in CYP3A4 activity. The positive control compound used for CYP3A4 assay is ketoconazole (Sigma-Aldrich, St. Louis, MO).
Tox21 Assay Protocol Summary:
Two ul of enzyme-substrate mix was dispensed into medium binding white/solid 1536-well plates (Greiner Bio-One North America Inc., Monroe, NC) using a BioRaptr Flying Reagent Dispenser (FRD, Beckman Coulter, Brea, CA). Compounds dissolved in DMSO and positive control (ketoconazole) were transferred to the assay plates at 23 nl using a Pintool station (Wako, San Diego, CA). The assay plates were incubated at room temperature for 10 min. Then 2 ul of NADPH regeneration solution was added to each well of the assay plates using an FRD and incubated at room temperature for 1 h. The reaction was stopped by adding 4 ul of detection reagent using an FRD and after 20 min incubation at room temperature the luminescence signal was measured using a ViewLux plate reader (Perkin Elmer, Shelton, CT). Data were expressed as relative luminescence units.
Potency is read from the fitted curve at half-maximal effect.

Structure (SMILES)	Potency
O=C1C(Cl)=C(Cl)C(=O)c2ccccc21	17.9 µM (active) and 17.8 µM (active)
CC(C)(c1ccccc1)c1ccc(O)c(C(C)(C)c2ccccc2)c1	8.86 µM (active) and 6.33 µM (active)
O=S(=O)(O)C(F)(F)C(F)(F)C(F)(F)C(F)(F)C(F)(F)C(F)(F)C(F)(F)C(F)(F)F	inactive
CCOS(=O)(=O)OCC	inactive
C=CC(Cl)CCl (stereo not given)	inactive
CS(=O)(=O)NC(=O)c1cc(Oc2ccc(C(F)(F)F)cc2Cl)ccc1[N+](=O)[O-]	inactive
CNC(=S)S	inactive
C[C@]12CCC(=O)C=C1CC[C@@H]1[C@@H]2CC[C@@]2(C)[C@H]1CC[C@]2(C)O	inactive
ClCc1ccccn1	inactive
Cc1ccc(N=CN(C)C=Nc2ccc(C)cc2C)c(C)c1	inactive
CN(C)P(=O)(N(C)C)N(C)C	inactive
CC(C)(c1ccccc1)c1ccc(O)cc1	inactive
CCC1(c2ccc(N)cc2)CCC(=O)NC1=O (stereo not given)	31.7 µM (active) and 13.8 µM (active)
Clc1ccccc1-c1nnc(-c2ccccc2Cl)nn1	inactive
CCC[CH2][Sn]([Cl])([Cl])[CH2]CCC	inactive
CNC(=O)Oc1cccc2c1OC(C)(C)C2	inactive
COP(=O)(NC(C)=O)SC (stereo not given)	inactive
C[N+](C)(C)CC(=O)O	inactive
CCCCCCCC[N+](C)(CCCCCCCC)CCCCCCCC	1 µM (active) and 449 nM (active) and 6.33 µM (active)
Cc1ccc([N+](=O)[O-])cc1	inactive

Structure (SMILES)	Potency
CCOP(=S)(OCC)SCn1c(=O)oc2cc(Cl)ccc21	241 nM (active) and 317 nM (active)
CC(C)(C#N)N=NC(C)(C)C#N	inactive
COP(=S)(OC)Oc1ccc(S(=O)(=O)N(C)C)cc1	7.96 µM (active) and 6.92 µM (active)
c1ccc(C2CO2)cc1 (stereo not given)	inactive
CCCCOC(=O)COC(=O)c1ccccc1C(=O)OCCCC	22.3 µM (active) and 35.6 µM (active)
CCNCC	inactive
C=C(C)C#N	inactive
CCCCOCCOC(C)=O	inactive
NC(=O)CN1CCCC1=O	inactive
O=[N+]([O-])c1ccc(Nc2ccccc2)cc1	inactive
CC(C)=CC1C(C(=O)OCc2cccc(Oc3ccccc3)c2)C1(C)C (stereo not given)	inactive
Oc1ccc(Cl)cc1Cc1ccccc1	inactive
OCCOCCO	inactive
CC(C)Nc1ccc(Nc2ccccc2)cc1	12.6 µM (active) and 28.3 µM (active)
CCC[CH2][Sn]([Cl])([CH2]CCC)[CH2]CCC	15.9 µM (active) and 20 µM (active)
CN(C)c1nc(=O)n(C2CCCCC2)c(=O)n1C	inactive
CCOP(=S)(OCC)SCSC(C)(C)C	12.7 µM (active) and 7.1 µM (active)
CCOP(=O)(O)OCC (tested in a mixture with another compound)	inactive and 55.9 µM (active)
CSc1nc(NC(C)C)nc(NC(C)C)n1	inactive
CC1CC(=O)O1 (stereo not given)	inactive
